Bioassay records: PubChem BioAssay, several laboratories
Most compounds without a hit are left out; they make up all but 1.7% or so of the library.
HTR2A ag = agonists of mouse serotonin 5-HT2A receptor (HTR2A); activation, % at 7.6 µM; P35363; CHO-K1 mHTR2A beta-arrestin complementation, luminescence; percent of 30 µM serotonin response; AID 624169; 0.66% of 360,000 active;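 active = activation above a run cutoff, the mean activation of all tested compounds plus 3 SD, cut at about 14% in these data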
Fh CTSL1 inh = blocks F. hepatica cathepsin L1 in PFM18AAP counter-screen | recombinant F. hepatica cathepsin L1, Z-Leu-Arg-MCA fluorescence | inhibition, % at 5.96 µM | 0.49% of 300,000 active;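 active = inhibition above the mean of all tested compounds plus 3 SD, set per screening campaign, cut at about 17% in these data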
HDAC3 inh = inhibitors of human histone deacetylase 3 | O15379 | recombinant HDAC3, fluorogenic peptide/trypsin coupled, fluorescence | inhibition, % at 8.3 µM | 0.15% of 320,000 active | AID 2718; in the data active = inhibition above about 26%, passing the limit was not always enough; inconclusive = no clear call, values can overlap the other calls
Target sequence (O15379 whole entry, looked up): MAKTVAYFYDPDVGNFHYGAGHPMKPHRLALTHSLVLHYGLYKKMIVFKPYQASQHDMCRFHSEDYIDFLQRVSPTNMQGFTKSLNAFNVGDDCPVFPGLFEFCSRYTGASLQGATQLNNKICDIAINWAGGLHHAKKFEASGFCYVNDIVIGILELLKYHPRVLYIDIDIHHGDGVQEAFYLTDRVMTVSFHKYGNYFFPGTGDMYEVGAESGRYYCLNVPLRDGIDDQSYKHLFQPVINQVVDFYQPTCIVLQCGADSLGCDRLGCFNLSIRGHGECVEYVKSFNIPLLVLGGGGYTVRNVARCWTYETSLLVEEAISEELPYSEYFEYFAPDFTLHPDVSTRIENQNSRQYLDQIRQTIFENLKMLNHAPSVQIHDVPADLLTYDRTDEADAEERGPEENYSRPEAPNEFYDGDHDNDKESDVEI
LANA-H2A inh = blocks KSHV LANA binding to histone H2A/H2B. Q9QR71. cell-free LANA-H2A/H2B peptide, fluorescence polarization. inhibition, % (no concentration beside the values). 0.6% of 320,000 active; in the data active = inhibition mostly above about 10%, no sharp cut-off; inactive = mostly below about 6.7%
MOR ag counter = OPRM1 agonism in mouse HTR2A counterscreen; shares compounds with HTR2A ag; U2OS OPRM1 beta-arrestin PathHunter, luminescence; DMSO 0%, DAMGO 9.3 µM 100%; activation, % at 9.3 µM; 5.3% of 2,300 active; AID 624380;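 active = mean activation above the mean of DMSO-only wells plus 3 SD, cut at about 0.5% in these data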
HTR2A ag conf = confirmation of mouse HTR2A serotonin receptor agonists. shares compounds with HTR2A ag. CHO-K1 PathHunter beta-arrestin recruitment, luminescence; DMSO 0%, 30 µM serotonin 100%. activation, % at 7.6 µM. 19% of 2,300 active. AID 624381;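 active = mean activation across triplicates above the hit threshold derived in the original primary screen, cut at about 15% in these data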
Of the large screens only hits and unclear results are named; the others gave an inactive call (follow-up assays come after a bar, where shown).

O=C(c1ccc(Cl)cc1)C1CCCN(Cc2ccc3nonc3c2)C1 (centres undefined)	none
COc1c2c(cc3c1OCO3)CCN(C)C2	HTR2A ag 18 | MOR ag counter inactive | HTR2A ag conf 53
CN=C(SCC(=O)c1cccc(Cl)c1)c1c(O)n(C)c(=O)n(C)c1=O	HDAC3 inh inconclusive
CC(C)c1ccc(NC(=O)CCNC(=O)N2C[C@H]3C[C@@H](C2)c2cccc(=O)n2C3)cc1	none
CCCN(CCC)C1CCc2cccc(O)c2C1 (centres undefined)	HTR2A ag 53 | MOR ag counter inactive | HTR2A ag conf 92
COc1ccc(-[n+]2c(-c3ccccc3)cc(-c3ccccc3)cc2-c2ccccc2)cc1	none (no result: HTR2A ag)
Oc1ccc(-[n+]2c(-c3ccccc3)cc(-c3ccccc3)cc2-c2ccccc2)cc1	HTR2A ag 21 | MOR ag counter 0.5 | HTR2A ag conf 16
O=C(Cn1c(NCCCl)nc2ccccc21)c1ccc(Br)cc1	none
O=C1c2ccccc2-n2nnc(-c3ccccc3)c2C2c3cc(Br)ccc3CCN12 (centres undefined)	HTR2A ag 16 (no result: Fh CTSL1 inh, HDAC3 inh, LANA-H2A inh) | MOR ag counter inactive | HTR2A ag conf inactive
CC(C)N(Cc1ccco1)/N=C/c1c(O)n(Cc2ccccc2)c(=O)[nH]c1=O	none
COc1ccc(-n2c(-c3ccccc3[N+](=O)[O-])nc3ccccc3c2=O)cc1	none (no result: Fh CTSL1 inh)
Oc1ccc(C2=CCNCC2)cc1O	HTR2A ag 36 | MOR ag counter inactive | HTR2A ag conf 117
Cn1cccc1CNCCc1ccccc1	none (no result: HTR2A ag)
O=C1N(c2nncs2)CCN1[N+](=O)[O-]	none
C[C@]12CC(=O)CC1CCC1C2CC[C@@]2(C)C1CC[C@@H]2O (some centres undefined)	none
CCCN(CCC)C1CCc2ccc(O)cc2C1 (centres undefined)	HTR2A ag 60 | MOR ag counter inactive | HTR2A ag conf 179
O=C(O)C(Cl)(Cl)Cl	HTR2A ag 23 | MOR ag counter inactive | HTR2A ag conf inactive
CC(N)Cc1c[nH]c2ccc(Cl)cc12 (centres undefined)	HTR2A ag 80 | MOR ag counter inactive | HTR2A ag conf 55
O=C(CSc1ccccc1)N1CCC2(CC1)OCCO2	none
Cn1c(=O)cc(SCC(=O)N2CCC3(CC2)OCCO3)c2ccc(Cl)cc21	HTR2A ag 16 | MOR ag counter inactive | HTR2A ag conf inactive
ClCCOCCCl	none (no result: Fh CTSL1 inh)
Clc1ccc(N2CCNCC2)nn1	HTR2A ag 15 | MOR ag counter inactive | HTR2A ag conf inactive
O=C1c2ccccc2-n2nnc(-c3ccccc3)c2C2c3ccccc3CCN12 (centres undefined)	none (no result: Fh CTSL1 inh, HDAC3 inh, LANA-H2A inh)
Clc1ccc2[nH]c3c(c2c1)CCNC3	HTR2A ag 16 | MOR ag counter inactive | HTR2A ag conf inactive
COc1ccc(CCNCc2cccn2C)cc1	HTR2A ag 28 | MOR ag counter 0.5 | HTR2A ag conf 17
CCCCc1ccc2[nH]cc(CCN)c2c1	HTR2A ag 26 | MOR ag counter inactive | HTR2A ag conf 50
Cc1ccc(C)c(OCc2cc(C(=O)N3C[C@H]4C[C@@H](C3)c3cccc(=O)n3C4)no2)c1	none (no result: HDAC3 inh)
